Laboratory results: PubChem BioAssay AID1851 (National Center for Advancing Translational Sciences (NCATS), 2009)
Out of some 16,000 compounds screened, about 4,000 (25%) were called active. Roughly 26% stayed inconclusive and do not appear here. The call rests on the fitted dose curve; in most records, active means well fitted curve in the direction sought with a large enough effect; inconclusive means small, poorly fitted or top-dose-only effect, or effect the other way; inactive means no such curve, though single readings can be large or run the other way. The list is a sample of the results.

These compounds were tested against Cytochrome P450 2C9 (Homo sapiens) (UniProt P11712) (assay: Cytochrome panel assay with activity outcomes). Conditions: recombinant CYP, pro-luciferin dealkylation, luminescence, p450-cyp2c9; series mostly up to 57.1 µM.
Cytochrome P450 2C9 (Homo sapiens), sequence (P11712 whole entry, looked up): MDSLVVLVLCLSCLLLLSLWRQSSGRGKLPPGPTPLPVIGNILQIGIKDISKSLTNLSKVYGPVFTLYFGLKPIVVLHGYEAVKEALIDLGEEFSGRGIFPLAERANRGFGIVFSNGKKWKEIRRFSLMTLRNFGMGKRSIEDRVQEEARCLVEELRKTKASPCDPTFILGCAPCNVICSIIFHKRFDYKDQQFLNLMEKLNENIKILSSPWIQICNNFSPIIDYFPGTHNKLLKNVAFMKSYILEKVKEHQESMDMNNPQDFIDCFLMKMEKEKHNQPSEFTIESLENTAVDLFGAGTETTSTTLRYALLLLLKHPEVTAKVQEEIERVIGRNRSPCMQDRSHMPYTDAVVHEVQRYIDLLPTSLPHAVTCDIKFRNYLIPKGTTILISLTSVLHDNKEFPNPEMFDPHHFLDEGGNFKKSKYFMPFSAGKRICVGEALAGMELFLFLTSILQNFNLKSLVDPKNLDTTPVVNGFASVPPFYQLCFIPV
On the % scale 0 is the no-effect control and ±100 the full control effect.

AC50, inactive:
COc1ccc(/C=C2\OC(=O)c3c(OC)cccc32)cc1OC, c1ccc(-c2noc(-c3ccc4ccccc4c3)n2)cc1, Cn1c(=O)c2[nH]c(C3CCCC3)nc2n(C)c1=O, COc1c2c(nc3ccccc13)O[C@H]([C@@](C)(O)CO)C2, CO/N=C(\C(=O)N[C@@H]1C(=O)N2C(C(=O)O)=C(COC(C)=O)CS[C@@H]12)c1csc(N)n1, Cc1cccc(C)c1OC[C@H](C)N, CC(C)CN1CCC2(CC1)CCN(C(=O)c1cccc(F)c1)CC2, O=C(O)Cc1ccc2ocnc2c1, CCOC(=O)/C(C(N)=NCCCO)=C(/O)c1ccccc1, Cc1nc2cnc(N3CCN(C)CC3)nc2n(Cc2cccs2)c1=O, NCCCC(=O)O, O=C(/C=C/Nc1ccccc1)c1ccc(Oc2ncccn2)cc1, CCN(CC)C(=O)c1ccc(O)c(OC)c1, CCNC(=O)COC(=O)c1cc(=O)[nH]c2ccccc12, Cc1ccc(N(C(=O)C(F)(F)F)C(C(=O)NC2CCCCC2)c2cccs2)cc1C (configuration not stated), COc1ccc(-c2nnc(-c3cccnc3)o2)cc1, NS(=O)(=O)c1cc2c(cc1C(F)(F)F)N[C@H](Cc1ccccc1)NS2(=O)=O, CC(C)NC(=O)N1CCCC2(CCN(C(=O)c3cc(C(F)(F)F)cc(C(F)(F)F)c3)CC2)C1, CC(=O)Oc1cc(C(C)C)c(OCCN(C)C)cc1C, CC(=O)NNC(=O)N1Cc2ccccc2Oc2ccc(Cl)cc21, CCOC(=O)c1ccc(NC(=O)CC2NCCNC2=O)cc1 (configuration not stated), Cc1sc(NC(=O)C2CCCCC2C(=O)O)c(C(N)=O)c1C (configuration not stated), CCCCCCc1c(C[C@H](N)C(=O)O)o[nH]c1=O, COc1ccc(-c2nc3cnc(N4CCN(C)CC4)nc3n(CCc3ccccc3)c2=O)cc1, Cc1cc(Nc2ccc(Cl)cc2)nc(N)n1, O=C(c1ccc(Cl)cc1)N1CCN(C(=O)c2ccco2)CC1, CS(=O)(=O)N1CCC2(CCN(Cc3nccs3)CC2)CC1, CN1CCN([C@@H]2Cc3ccccc3Sc3ccc(Cl)cc32)CC1, COc1ncnc(NS(=O)(=O)c2ccc(N)cc2)c1OC, CN=C(NC#N)NCCSC[C@H]1N=CN=C1C, CCOC(=O)CC1C(=O)NCCN1S(=O)(=O)c1ccc(Cl)c(Cl)c1 (configuration not stated), NC(N)=NC(=O)c1nc(Cl)c(N)nc1N, COCC(=O)N1CCC2(CC1)CN(Cc1ccc(C#N)cc1)C2, Cc1ccc(NC(=S)NC2CCCC2)cc1, COC(Cc1nnc(SC)n1-c1ccc(Cl)cc1)OC, COC(=O)[C@@H]1C[C@H]1[C@@H](NC(=O)c1cnccn1)c1ccccc1, CC(=O)Nc1ccccc1C(=O)C(=O)O

AC50, active:
COc1cc(N)c(Cl)cc1C(=O)CCC1CCN(CCNS(C)(=O)=O)CC1 251 nM, O=C(Oc1ccc(OC(=O)c2ccco2)c(S(=O)(=O)c2ccc(Br)cc2)c1)c1ccco1 708 nM, CCc1cc2c(=O)c(-c3cnn(-c4ccccc4)c3)coc2c(CN2CCOCC2)c1O 2510 nM, O=C(N/N=C\c1ccc(Sc2ccccn2)o1)c1cccc(Br)c1 2240 nM, O=C(N/N=C/c1cccc(Oc2ccccc2)c1)c1cccc(Br)c1 7080 nM, O=C(N/N=C/C1C(c2ccccc2)C1(Cl)Cl)c1cccc(Br)c1 (configuration not stated) 2000 nM, Cc1cc(C)c(Cn2cnc(-c3ccc([N+](=O)[O-])cc3)c2)c(C)c1 12600 nM, O=C(Cc1ccccc1)N/N=C/c1cc(Br)c(Br)o1 14100 nM, O=C(Cc1ccccc1)N/N=C\c1ccc(Br)o1 12600 nM, CC(/C=N/NC(=O)c1cccc([N+](=O)[O-])c1)=C\c1ccccc1 355 nM, COc1cccc(/C=N/NC(=O)c2cccc([N+](=O)[O-])c2)c1OS(=O)(=O)c1ccc(C)cc1 3550 nM, COc1ccc(/C=N/NC(=O)c2cccc([N+](=O)[O-])c2)cc1OS(=O)(=O)c1ccc(C)cc1 891 nM, Cc1cccc(N2CCN(C(=O)CSCc3c(C)noc3C)CC2)c1C 12600 nM, C/C(=C\c1ccco1)C1C(C#N)=C(N)Oc2n[nH]c(-c3ccccc3)c21 (configuration not stated) 89.1 nM, O=C(NCCNc1ccc([N+](=O)[O-])cc1)c1ccccc1Br 14100 nM, Cc1ccc(NC(=O)c2cc(N3C(=O)C4CC=CCC4C3=O)ccc2N2CCOCC2)cc1Cl (configuration not stated) 11200 nM, CCCC(=O)Nc1ccc2nc(SCC(=O)Nc3ccc(N4CCOCC4)c(Cl)c3)sc2c1 2240 nM, O=C(/C=C/c1ccco1)NC(=S)Nc1ccc(N2CCOCC2)c(Cl)c1 4470 nM, Cc1ccc(NC(=O)CSCC(=O)Nc2ccc(N3CCOCC3)c(Cl)c2)cc1 5010 nM, COc1ccc(C2/C(=C(/O)c3ccccc3)C(=O)C(=O)N2c2ccccn2)c(OC)c1 (configuration not stated) 15800 nM, COc1cccc(/C(O)=C2/C(=O)C(=O)N(c3cc(C)on3)C2c2cccs2)c1 (configuration not stated) 14100 nM, CNc1ncnc2ccc(-c3cccc(OC)c3)cc12 501 nM, COc1ccc2[nH]cc(CCNc3ncnc4ccc(-c5cccnc5)cc34)c2c1 1000 nM, COc1ccc2[nH]cc(CCNc3ncnc4ccc(-c5ccccc5C#N)cc34)c2c1 316 nM, Cc1cccc(CNc2ncnc3ccc(-c4ccc5c(c4)OCO5)cc23)c1 316 nM, COc1cccc(-c2ccc3ncnc(NCCc4c[nH]c5ccc(OC)cc45)c3c2)c1 398 nM, COc1ccc2[nH]cc(CCNc3ncnc4ccc(-c5ccccc5OC)cc34)c2c1 251 nM, COc1ccc2[nH]cc(CCNc3ncnc4ccc(-c5cccc(C#N)c5)cc34)c2c1 63.1 nM, COc1ccc2[nH]cc(CCNc3ncnc4ccc(-c5ccc6c(c5)OCO6)cc34)c2c1 126 nM

activity, negative = inhibition, inactive:
COc1ccc2[nH]cc(CCNc3cc(-c4cccc(C#N)c4)ncn3)c2c1 -22.1% [at 2.29 µM], CC[N+](C)(CC)CCN1C(=O)c2ccccc2S1(=O)=O -0.798% [at 11.4 µM], CN(Cc1ccco1)c1nc(-c2cccnc2)nc2ccccc12 -8.92% [at 2.29 µM], COCOc1ccc(Br)cc1C(=O)[C@H]1O[C@H]1c1cccc(OC)c1 8.38% [at 11.4 µM], NCCCc1ccc2oc3ccccc3c2c1 -10.6% [at 11.4 µM], CCN1C(=O)[C@H]2[C@H]3[C@H](O)[C@H](O)C/C(=N/O[C@@H]4O[C@H](COC(C)=O)[C@@H](OC(C)=O)[C@H](OC(C)=O)[C@H]4OC(C)=O)[C@@H]3CC[C@@H]2C1=O -1.58% [at 11.4 µM], COc1ccc(CNc2ccnc(-c3ccc(C(=O)N(C)C)cc3)n2)c(OC)c1 -2.88% [at 2.29 µM], COC(=O)C/C=C\[C@@H](C)[C@@H](/C=N\OC[C@@H](O)COCc1ccco1)OC -26.7% [at 11.4 µM], COc1ccc2c3c(ccc2c1)N[C@H](C(=O)O)CC3 -0.255% [at 11.4 µM], CC(C)=CCC/C(C)=C/CO/N=C1/C[C@@H](O)[C@@H](O)[C@@H]2[C@@H]3C(=O)N(C(C)(C)C)C(=O)[C@H]3CC[C@@H]12 -9.91% [at 11.4 µM], CN(C)C(=N)N=C(N)N -10% [at 25.6 µM], CO[C@H]1COC(=O)[C@H]2CCCN2C(=O)C/C=C\[C@@H](C)[C@H](OC)COC(=O)C/C=C\[C@@H]1C 13.8% [at 11.4 µM], Cn1cnc([N+](=O)[O-])c1Sc1nc(N)nc2c1ncn2[C@H]1C[C@H](O)[C@@H](CO)O1 -1.03% [at 11.4 µM], O=C1C=C(Nc2nc(C(=O)O)cc(=O)[nH]2)c2ccccc2C1=O 8.04% [at 11.4 µM], CN(C)c1ccc(-c2nccc(NCCN3CCOCC3)n2)cc1 5.77% [at 2.29 µM], O=C(O)c1ccc(NCc2nc3cc4ccccc4cc3[nH]2)cc1 8.12% [at 11.4 µM], Nc1ccc2[nH]cc(CCC(=O)O)c2c1 -7.47% [at 11.4 µM], Nc1nc(-c2ccccc2)c(-c2ccccc2)c(-c2nc(N)nc(-c3ccccc3)c2-c2ccccc2)n1 -3.1% [at 11.4 µM], Cc1noc(C)c1-c1nc(N2CCOCC2)c2ccccc2n1 4.41% [at 2.29 µM], c1ccc([C@H](CCN2CCCC2)c2ccccn2)cc1 10.4% [at 11.4 µM], COC(=O)[C@@H]1CC[C@H](C)[C@@H](c2ccc(C)cc2)N1C(=O)c1ccc(/C=N\OC[C@@H]2O[C@H](c3ccccc3)C=C[C@@H]2Oc2ccc(OC)cc2)cc1 -16.2% [at 11.4 µM], CNC[C@@H](SC)c1ccc(O)c(O)c1 0.961% [at 11.4 µM], Cc1cc(CC(=O)O)n(C)c1C(=O)c1ccc(Cl)cc1 -17.2% [at 25.6 µM], C[C@@]12CCC(=O)C=C1CC[C@@H]1[C@@H]2[C@H](O)C[C@]2(C)[C@@H]1CC[C@]2(O)C(=O)CO -1.37% [at 25.6 µM], Nc1ccn([C@@H]2O[C@H](COC(=O)C34CC5CC(CC(C5)C3)C4)[C@@H](O)[C@@H]2O)c(=O)n1 -0.936% [at 11.4 µM], O=C(O)[C@@H]1[C@@H](C(=O)Nc2ncccn2)[C@@H]2C=C[C@@H]1O2 2.98% [at 11.4 µM], N#CC(C#N)=CNCCN1CCN(C=C(C#N)C#N)CC1 5.25% [at 11.4 µM], CN(C)CN1C(=O)S/C(=C2/C(=O)N(CN(C)C)c3ccccc32)C1=O -9.33% [at 11.4 µM], NC1=N[C@H](c2ccc(Cl)cc2)N(c2ccc(S(=O)(=O)Nc3ncccn3)cc2)C(N)=N1 14.6% [at 11.4 µM], COC(=O)C1=C(C)[C@@H](O)[C@@H](C)[C@H](c2c(OC)c(OC)c(C)c(OC)c2OC)O1 -3.08% [at 11.4 µM], C[C@@H](N1CCOCC1)[C@@](O)(c1ccccc1)c1ccccn1 16.5% [at 11.4 µM]
